Records with an inconclusive call do not appear. Active and inactive are the calls of the source. Rule for the calls, unless noted: active = hit-call score of the fitted dose curve at least 0.9, where 1 is the maximum; inactive = score below 0.9.

23 compounds from PubChem BioAssay (EPA / NIEHS) can be followed below.

The nature of assay [1]: CCTE_Shafer_MEA_acute_AB: CCTE's Alamar Blue Assay for Cytotoxicity in the Neural Acute Assay, Shafer Lab (AID 2284069; active = hit-call score of the fitted dose curve at least 0.9, where 1 is the maximum;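 note: active compounds lower the viability signal compared with DMSO wells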). The method, boiled down: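 Read-out: resazurin fluorescence (ex 544, em 590 nm) after CTB reagent at 1:6 dilution in fresh media. Cells: primary rat cortical neuron networks, DIV 13 or 15, chemically exposed on MEA plates; DMSO as negative control/baseline.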
For orientation: Alamar Blue is a resazurin reagent that responds to reducing activity.

A short description of assay [2]: CCTE_Shafer_MEA_dev_correlation_coefficient_mean: CCTE's Neural Network Formation Assay for Mean Correlation Coefficient, Shafer Lab (AID 2284093).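 For AC50: well mean pairwise spike train correlation integrated as AUC over recording days 5 to 12; potency fitted for loss of correlation relative to DMSO vehicle wells.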 In short, it runs like this:
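Rat cortical cultures, 1.5 x 10^5 cells/well, dosed from day 0 for 12 days. Spontaneous spikes recorded DIV 5/7/9/12; electrode-pair correlation coefficients averaged, AUC taken. Fit in loss direction vs DMSO.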

The nature of assay [3]: CCTE_Shafer_MEA_dev_AB: CCTE's Alamar Blue Assay for Cytotoxicity in the Neural Network Formation Assay, Shafer Lab (AID 2284083; active = hit-call score of the fitted dose curve at least 0.9, where 1 is the maximum;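 note: resazurin reduction fluorescence as viability of cultured neurons; twelve days of exposure from plating with re-dosing on DIV 5 and 9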). The method, boiled down: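 Rat cortical primary cultures, 1.5 x 10^5 cells/well on MEA; continuous compound exposure over 12 days of network development, re-dosed with full medium change DIV 5 and 9. Alamar Blue fluorescence; loss of signal = cytotoxicity vs DMSO baseline.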

Assay [4] in a line: UKN2_HCS_IMR90_neural_migration: University of Konstanz (UKN) Leist Lab Neural Crest Cell Migration Assay in human induced IMR90 Pluripotent Stem Cells (UKN2) (AID 2284204). The settings on record: actives raise or lower the signal. In short, it runs like this: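 High-content imaging of calcein-AM and Hoechst stained cells quantifies migration into a stopper-defined gap after 24 h compound exposure. Neural crest cells from IMR90 iPSC migrated 24 h in EGF/FGF N2-S medium before dosing; DMSO baseline.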

Assay [5] in a line: IUF_NPC1b_proliferation_BrdU_72hr: Leibniz Research Institute for Environmental Medicine (IUF) 72-hour Neural Progenitor Cell Bromodeoxyuridine (BrdU) Proliferation Assay (NPC1b) (AID 2284207). In short, it runs like this: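 Human fetal cortex-derived (GW 16-19) neural progenitor spheres, 0.25-0.35 mm, one per well in EGF/FGF proliferation medium, exposed to compound for 72 h at 37C, pH 7.2-7.6. BrdU incorporation over the final 16 h read by luminescence ELISA, relative to DMSO.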

A short description of assay [6]: IUF_NPC1a_proliferation_area_72hr: Leibniz Research Institute for Environmental Medicine (IUF) 72-hour Neural Progenitor Cell Proliferation Area Assay (NPC1a) (AID 2284208). The method, boiled down: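 Proliferation is scored as sphere area gain in primary human fetal neural progenitors treated for 72 h in EGF/FGF-containing medium. Viability, LDH and BrdU readouts come from the same wells.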

A short description of assay [7]: IUF_NPC1_viability_72hr: Viability Assessment at 72 hours in the Leibniz Research Institute for Environmental Medicine (IUF) Neural Progenitor Cell Proliferation Assay (NPC1) (AID 2284209). The method, boiled down:
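Alamar blue fluorescence (RFU) after 72 h exposure, normalized to DMSO baseline. hNPC spheres from GW 16-19 fetal cortex, single sphere per well in growth-factor medium; no compound renewal.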

Assay [8] in a line: CCTE_Mundy_HCI_Cortical_Synap_Neur_Matur_NeuriteSpotCountPerNeuriteLength: CCTE's Synaptogenesis and Neurite Maturation Assay in rat cortical cells for Neurite Spot Count per Neurite Length, Mundy Lab (AID 2284210). In short, it runs like this:
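Synaptophysin spots per unit neurite length, measured by automated imaging of MAP2/synaptophysin/Hoechst-stained neurons. Cultures from rat cortex received chemical at DIV 7 with media change through DIV 12; glial growth arrested by AraC at DIV 5; DMSO baseline.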

The nature of assay [9]: UKN5_HCS_SBAD2_neurite_outgrowth: University of Konstanz (UKN) Leist Lab Neurite Outgrowth Assay in human iPSC-derived immature Dorsal Root Ganglia Neurons (UKN5) (AID 2284070). The settings on record: actives raise or lower the signal. The method, boiled down: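 Cryopreserved SBAD2 peripheral neurons were seeded at 100.000 cells/cm2 in N2-S/KSR medium containing CHIR99021, SU5402 and DAPT, then exposed to compounds for 24 h. Neurite area from calcein-AM high-content imaging was fitted bidirectionally against DMSO.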

Assay [10] can be described thus: UKN4_HCS_LUHMES_neurite_outgrowth: University of Konstanz (UKN) Leist Lab Neurite Outgrowth Assay in human LUHMES cells (UKN4) (AID 2284206). The settings on record: actives raise or lower the signal. In short, it runs like this:
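Read-out: calcein-AM neurite area by high-content fluorescence imaging, with Hoechst H-33342 viability counterstain, after 24 h chemical exposure of day-2 differentiated LUHMES cells. Activity fitted bidirectionally against DMSO baseline.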

On to `CC(C)(C)c1ccccc1O`, for which, in assay [1], the result was inactive.

Turning to `C=CCOC(F)(C(F)(F)F)C(F)(F)F`, the outcome in assay [2] was inactive.

As to `FC(F)OCC(F)(F)C(F)(F)F`, the result in assay [2] was inactive.

Consider `CCOCn1c(-c2ccc(Cl)cc2)c(C#N)c(Br)c1C(F)(F)F`, for which the AC50 (usually the concentration at which the activity in the assay is half-maximal) in assay [3] was 20.4 µM (active); in [2] it was 5.53 µM (active); in assay [4], 9.47 µM (active); in [6], 26.3 µM (active); in assay [7] it was 26.8 µM (active); in assay [8], 22.7 µM (active). The call in assay [5] was inactive.

Consider `CCCCCCCCCCCCc1cccc(S(=O)(=O)O)c1`, for which the result in assay [1] was inactive.

Consider `CC1(C)[C@H](C(=O)O[C@H](C#N)c2cccc(Oc3ccccc3)c2)[C@@H]1/C=C(\Cl)C(F)(F)F`, for which the AC50 in assay [3] was 12.9 µM (active); in assay [2], 5.11 µM (active); in assay [5], 3.63 µM (active); in assay [8], 4.59 µM (active). Also, the compound was classed as inactive in assay [6] and in assay [7].

Take `Oc1ccc(Cc2ccc(O)cc2)cc1`: the call in assay [1] was inactive.

In the case of `OCCCCO`, in assay [1], the outcome was inactive.

As to `CNC(=O)CSP(=O)(OC)OC`, the call in [9], in [2], in assay [4], in [10], in [5] and in assay [6] was inactive. Besides, the call in [7] and in [8] was inactive.

Regarding `OC(Cc1ccccc1Cl)(Cn1[nH]cnc1=S)C1(Cl)CC1` (centres undefined), the AC50 is 71.3 µM (active) in assay [3]; 21.5 µM (active) in [2]; 35.4 µM (active) in assay [4]; 0.0417 µM (active) in assay [5]; 80.4 µM (active) in [8]. Moreover, the call in [6] and in assay [7] was inactive.

For `O=S1OC[C@@H]2[C@H](CO1)[C@]1(Cl)C(Cl)=C(Cl)[C@@]2(Cl)C1(Cl)Cl` (some centres undefined), the result in assay [9], in assay [5] and in assay [6] was inactive. The AC50 in assay [4] was 14.6 µM (active); in assay [10], 18.6 µM (active); in assay [7], 2.59 µM (active).

In the case of `CC(=O)C(F)(F)C(F)(F)F`, the outcome in assay [2] was inactive.

`C=CC(F)(C(F)(F)F)C(F)(F)C(F)(F)F` (centres undefined): in assay [2], the compound was classed as inactive.

With `CC(C)[C@@H](Nc1ccc(C(F)(F)F)cc1Cl)C(=O)OC(C#N)c1cccc(Oc2ccccc2)c1` (some centres undefined), the compound was called inactive in assay [1], in assay [5], in assay [6], in assay [7] and in [8]. The AC50 in assay [3] and in assay [2] was 14.5 µM (active) in each case.

Regarding `CS(=O)(=O)c1ccc(C(=O)C2C(=O)CCCC2=O)c(Cl)c1COCC(F)(F)F`, the result in assay [3], in assay [2], in assay [5], in [6], in assay [7] and in assay [8] was inactive.

Regarding `Cc1ccccc1OP(=O)(Oc1ccccc1C)Oc1ccccc1C`, the AC50 in assay [3] is 21.1 µM (active); in assay [2], 15 µM (active); in assay [4], 4.73 µM (active). For the same compound, the compound was called inactive in assay [5], in assay [6], in assay [7] and in assay [8].

Turning to `CCCCOC(=O)COC(=O)c1ccccc1C(=O)OCCCC`, the result in assay [1] was inactive.

`CC(F)(F)CC(F)(F)F`: the compound was classed as inactive in [3] and in assay [2].

For `Oc1cc(Cl)c(Cl)cc1Cl`, in assay [1], the call was inactive.

Take `Cc1cc(C(F)(C(F)(F)F)C(F)(F)F)ccc1NC(=O)c1cccc(I)c1C(=O)NC(C)(C)CS(C)(=O)=O`: the AC50 is 4.32 µM (active) in assay [3], 19.2 µM (active) in assay [2] and 0.264 µM (active) in assay [10]. Also, the compound was called inactive in assay [5], in assay [6], in [7] and in assay [8].

As for `O=S(=O)(F)C(F)(F)C(F)(F)C(F)(F)C(F)(F)F`, the outcome in assay [3] and in [2] was inactive.

In the case of `CN(C)C(=S)S`, in assay [1], the outcome was inactive.

On to `NC(=O)c1ccc(N)nc1`, for which the AC50 is 8.53 µM (active) in [3] and 4.57 µM (active) in assay [2]. Moreover, the result in assay [8] was inactive.
